Measurements reported in PubChem BioAssay (NCI).
Several values for one entry are separate records, joined by “and”; a condition that tells them apart may be missing. Equal values may be shown once. This is part of a sample that, as a whole, favours compounds with a hit. Of some 83,000 tested, about 20% had one in any assay.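 Cell lines were cultured in 96-well plates, exposed to a single compound concentration, and assessed for percent growth 48 hours later.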 Activity calls are given as the source filed them. Rule for the calls: active = growth percent below 10; inactive = the rest.

Assays:
Experiment in all cases: NCI-60 one-dose screen, 48 h (100 = growth as untreated, 0 = no growth, -100 = all killed)
Settings in all cases: 10 µM unless noted
SR leukemia = tested on: SR leukemia
RPMI-8226 leukemia = tested on: RPMI-8226 leukemia
OVCAR-8 ovarian = tested on: OVCAR-8 ovarian
OVCAR-5 ovarian = tested on: OVCAR-5 ovarian
OVCAR-4 ovarian = tested on: OVCAR-4 ovarian
SK-OV-3 ovarian = tested on: SK-OV-3 ovarian
IGROV1 ovarian = tested on: IGROV1 ovarian
OVCAR-3 ovarian = tested on: OVCAR-3 ovarian
HS 578T breast = tested on: HS 578T breast
NCI/ADR-RES ovarian = tested on: NCI/ADR-RES ovarian
T-47D breast = tested on: T-47D breast
BT-549 breast = tested on: BT-549 breast
MDA-MB-435 melanoma = tested on: MDA-MB-435 melanoma
SW-620 colon = tested on: SW-620 colon
HCT-116 colon = tested on: HCT-116 colon
HCC-2998 colon = tested on: HCC-2998 colon
KM12 colon = tested on: KM12 colon
MCF7 breast = tested on: MCF7 breast

Measured: growth

O=C(NC(CSSCC(NC(=O)OCc1ccccc1)C(=O)O)C(=O)O)OCc1ccccc1 (stereo not given)
inactive: SR leukemia 67.8% and 77.7% | RPMI-8226 leukemia 64.7% and 95.7% | OVCAR-8 ovarian 79.5% and 103% | OVCAR-5 ovarian 90.9% and 99.3% | OVCAR-4 ovarian 68.3% and 104% | SK-OV-3 ovarian 107% and 83.5% | IGROV1 ovarian 73.1% and 106% | OVCAR-3 ovarian 97.7% and 105% | HS 578T breast 99.9% and 104% | NCI/ADR-RES ovarian 97.2% and 101% | T-47D breast 79.1% and 82.4% | BT-549 breast 109% and 81.3% | MDA-MB-435 melanoma 96% and 100% | SW-620 colon 94.3% and 106% | HCT-116 colon 98.4% and 74.7% | HCC-2998 colon 110% and 96.2% | KM12 colon 95.4% and 106%

C/C(CC(C)C)=N/NC(N)=S
inactive: SR leukemia 90.9% | RPMI-8226 leukemia 73.7% | OVCAR-8 ovarian 69% | OVCAR-5 ovarian 114% | OVCAR-4 ovarian 72.2% | SK-OV-3 ovarian 105% | IGROV1 ovarian 97.4% | OVCAR-3 ovarian 48.1% | HS 578T breast 96.8% | NCI/ADR-RES ovarian 46.7% | T-47D breast 39% | MDA-MB-435 melanoma 104% | SW-620 colon 85.4% | HCT-116 colon 11.8% | HCC-2998 colon 101% | KM12 colon 101%

O=[N+]([O-])c1cccc(N=Cc2ccccc2)c1
inactive: SR leukemia 88.4% | RPMI-8226 leukemia 101% | OVCAR-8 ovarian 93.1% | OVCAR-5 ovarian 107% | OVCAR-4 ovarian 111% | SK-OV-3 ovarian 106% | IGROV1 ovarian 114% | OVCAR-3 ovarian 122% | HS 578T breast 110% | NCI/ADR-RES ovarian 108% | BT-549 breast 101% | MDA-MB-435 melanoma 109% | SW-620 colon 117% | MCF7 breast 102% | HCT-116 colon 103% | HCC-2998 colon 103% | KM12 colon 112%

Nc1nc(N)c2cc(S(=O)(=O)c3ccccc3)ccc2n1
inactive: SR leukemia 22% and 47.4% | RPMI-8226 leukemia 51% and 54.5% | OVCAR-8 ovarian 38% and 43.5% | OVCAR-5 ovarian 39.2% and 75.8% | OVCAR-4 ovarian 54% | SK-OV-3 ovarian 62.1% and 52.1% | IGROV1 ovarian 36.6% and 58.6% | OVCAR-3 ovarian 53.9% and 59.7% | HS 578T breast 65.8% and 73.4% | NCI/ADR-RES ovarian 41.2% and 50.2% | T-47D breast 72.7% and 59% | MDA-MB-435 melanoma 33.5% and 31% | SW-620 colon 21.8% and 25.3% | MCF7 breast 40.2% and 29.5% | HCT-116 colon 16.3% and 13.4% | HCC-2998 colon 30.6% | KM12 colon 32.5% and 28.7%

CCN(CC)CCNC(=O)c1ccc(NCN2C(=O)NC(c3ccccc3)(c3ccccc3)C2=O)cc1
inactive: SR leukemia 99.5% and 113% | RPMI-8226 leukemia 104% | OVCAR-8 ovarian 99.9% and 111% | OVCAR-5 ovarian 104% and 119% | OVCAR-4 ovarian 105% and 104% | SK-OV-3 ovarian 123% and 90.9% | IGROV1 ovarian 144% and 107% | OVCAR-3 ovarian 110% and 98.8% | HS 578T breast 98.4% and 103% | NCI/ADR-RES ovarian 107% and 111% | T-47D breast 117% and 95.2% | MDA-MB-435 melanoma 94.6% and 103% | SW-620 colon 105% and 106% | HCT-116 colon 104% and 95.1% | HCC-2998 colon 102% and 125% | KM12 colon 106% and 101%

COc1ccc2oc3c(ccc[n+]3C)c(=O)c2c1
inactive: SR leukemia 119% | RPMI-8226 leukemia 104% | OVCAR-8 ovarian 96.5% | OVCAR-5 ovarian 98.9% | OVCAR-4 ovarian 108% | SK-OV-3 ovarian 99.7% | IGROV1 ovarian 108% | OVCAR-3 ovarian 109% | HS 578T breast 99.8% | NCI/ADR-RES ovarian 108% | T-47D breast 85.9% | BT-549 breast 103% | MDA-MB-435 melanoma 105% | SW-620 colon 105% | HCT-116 colon 101% | HCC-2998 colon 117% | KM12 colon 108%

O=C(O)C#Cc1ccc(Cl)cc1
inactive: SR leukemia 100% | RPMI-8226 leukemia 106% | OVCAR-8 ovarian 97.6% | OVCAR-5 ovarian 102% | OVCAR-4 ovarian 97.5% | SK-OV-3 ovarian 92.5% | IGROV1 ovarian 98.3% | OVCAR-3 ovarian 110% | HS 578T breast 93.6% | NCI/ADR-RES ovarian 108% | T-47D breast 90.7% | MDA-MB-435 melanoma 106% | SW-620 colon 96.8% | MCF7 breast 98.8% | HCT-116 colon 102% | HCC-2998 colon 108% | KM12 colon 104%

CCN(CC)Cc1cc2[nH]c3c4ccc(Cl)cc4ncc3c2cc1OC
1.09% (active) and 44% (inactive): MDA-MB-435 melanoma
33.3% (inactive) and -1.1% (active): OVCAR-4 ovarian
active: SR leukemia -49.9% and -13.8% | RPMI-8226 leukemia -39.2% | HCT-116 colon -3.8% and 7.95%
inactive: OVCAR-8 ovarian 83.2% and 80.6% | OVCAR-5 ovarian 98% and 98.6% | SK-OV-3 ovarian 83.8% and 105% | IGROV1 ovarian 293% and 63.1% | OVCAR-3 ovarian 87.5% | NCI/ADR-RES ovarian 78.1% and 102% | T-47D breast 99.2% and 94.2% | MCF7 breast 16.5% and 64.2% | HCC-2998 colon 83.6% and 101%
2.32% (active) and 42.7% (inactive): KM12 colon
-7.12% (active) and 99.3% (inactive): HS 578T breast
4.64% (active) and 25.5% (inactive): SW-620 colon

CCOCCC(=O)O
inactive: SR leukemia 109% | RPMI-8226 leukemia 107% | OVCAR-8 ovarian 109% | OVCAR-5 ovarian 101% | OVCAR-4 ovarian 104% | SK-OV-3 ovarian 102% | IGROV1 ovarian 114% | OVCAR-3 ovarian 115% | HS 578T breast 98.7% | NCI/ADR-RES ovarian 107% | T-47D breast 94.1% | BT-549 breast 107% | MDA-MB-435 melanoma 108% | SW-620 colon 101% | HCT-116 colon 97.3% | HCC-2998 colon 123% | KM12 colon 117%

COC(=O)c1cc(C(=O)OC)cc([N+](=O)[O-])c1
inactive: SR leukemia 74.7% | RPMI-8226 leukemia 93.8% | OVCAR-8 ovarian 93.5% | OVCAR-5 ovarian 106% | OVCAR-4 ovarian 106% | SK-OV-3 ovarian 98.5% | IGROV1 ovarian 118% | OVCAR-3 ovarian 120% | HS 578T breast 103% | NCI/ADR-RES ovarian 115% | BT-549 breast 91.6% | MDA-MB-435 melanoma 115% | SW-620 colon 102% | MCF7 breast 98% | HCT-116 colon 95.3% | HCC-2998 colon 99.2% | KM12 colon 112%

CCN(C)c1ccccc1
inactive: SR leukemia 93.3% | RPMI-8226 leukemia 104% | OVCAR-8 ovarian 98.2% | OVCAR-5 ovarian 115% | OVCAR-4 ovarian 109% | SK-OV-3 ovarian 89.6% | IGROV1 ovarian 113% | OVCAR-3 ovarian 108% | HS 578T breast 96.2% | NCI/ADR-RES ovarian 97.3% | T-47D breast 105% | BT-549 breast 84.2% | MDA-MB-435 melanoma 104% | SW-620 colon 110% | HCT-116 colon 106% | HCC-2998 colon 107% | KM12 colon 109%

Nc1ccccc1SC(CC(=O)c1ccccc1)c1cccc([N+](=O)[O-])c1 (stereo not given)
70.2% (inactive) and 2.4% (active): SR leukemia
inactive: OVCAR-8 ovarian 87.9% and 92.8% | OVCAR-5 ovarian 105% and 119% | OVCAR-4 ovarian 89% and 74.5% | SK-OV-3 ovarian 104% and 109% | IGROV1 ovarian 127% and 96.5% | OVCAR-3 ovarian 104% and 66.5% | HS 578T breast 106% and 110% | NCI/ADR-RES ovarian 91.4% and 92.9% | T-47D breast 88.3% and 90% | MDA-MB-435 melanoma 102% and 85.5% | HCC-2998 colon 110% | KM12 colon 73.9%
14.1% (inactive) and 1.5% (active): SW-620 colon
active: RPMI-8226 leukemia -30.1% and -4.39% | HCT-116 colon -71.2% and -58.6%

O=c1[nH]nnc2cc(Cl)ccc12
inactive: SR leukemia 117% and 102% | RPMI-8226 leukemia 112% and 109% | OVCAR-8 ovarian 95.2% and 98.2% | OVCAR-5 ovarian 103% and 96.5% | OVCAR-4 ovarian 124% and 98.8% | SK-OV-3 ovarian 114% and 117% | IGROV1 ovarian 104% and 116% | OVCAR-3 ovarian 100% and 123% | HS 578T breast 126% and 123% | NCI/ADR-RES ovarian 106% and 97.5% | BT-549 breast 110% | MDA-MB-435 melanoma 104% and 102% | SW-620 colon 95.3% and 99.8% | MCF7 breast 114% and 94.5% | HCT-116 colon 104% and 103% | HCC-2998 colon 109% and 98.7% | KM12 colon 101% and 102%

Nc1ccc(Cl)c(S(=O)(=O)O)c1
inactive: SR leukemia 103% | RPMI-8226 leukemia 111% | OVCAR-8 ovarian 93.3% | OVCAR-5 ovarian 95.7% | OVCAR-4 ovarian 106% | SK-OV-3 ovarian 99.5% | IGROV1 ovarian 102% | OVCAR-3 ovarian 101% | HS 578T breast 98.8% | NCI/ADR-RES ovarian 103% | T-47D breast 92.4% | BT-549 breast 96% | MDA-MB-435 melanoma 107% | SW-620 colon 99.1% | HCT-116 colon 102% | HCC-2998 colon 110% | KM12 colon 103%
